Data taken from ChEMBL document CHEMBL3988442, “University of Dundee, Small-Polar-MMV Screening Library” (2021).
Values joined by “and” are separate entries in the source; they are usually repeats but may differ in a detail not shown here. Equal values may be shown once. About 290 (0.85%) of roughly 34,000 compounds showed an effect of 50% or more. For the sample, strong results were picked, then their nearest neighbours and some compounds at random.

Tested on: Plasmodium falciparum
Test: Plasmodium falciparum sporozoite viability assay
Format: functional, organism-based
Design: scale not given: in the data most compounds retested in dose-response had high values

SMILES | Percent Effect [%] | Percent Effect (10 mM as filed; unlikely as a test dose)
O=C(O)C(F)(F)F.O=C(O)C(F)(F)F.c1cncc(OC[C@@]23CCC[C@@H]2CN(C2CCOCC2)C3)c1 | 9.846 | 
Cc1cc(C)nc(C2CCCNC2)n1.Cl.Cl (configuration not stated) | 16.42 | 
CC(C)(C)n1cc(C2=CCN(CCNC(N)=O)CC2)cn1 |  | -28.2% and -25.06%
CNC(=O)[C@@H]1CN(Cc2ccccc2)C[C@H]1C(=O)c1ccc(F)cc1 | 12.45 | 
CC(C)(C)n1cc(C2=CCN(CCNC(=O)c3ccccc3)CC2)cn1 |  | -11.67% and -1.893%
Cc1cc(O)nc(C2CCCNC2)n1.Cl (configuration not stated) | 1.062 | 
O=C(c1ccsc1)N1CCN2C[C@H](OCc3ccccn3)C[C@H]2C1 | 1.117 | 
CC(C)(C)n1cc(C2=CCN(CCc3ccccc3)CC2)cn1 |  | 84.88% and 75.7% and 89.28%
O=C(O)C(F)(F)F.O=C(O)C(F)(F)F.c1cncc(COCC2CC[C@H]3[C@H]2OCCN3Cc2ccoc2)c1 (some centres not stated) | 12.08 | 
c1cnc(Nc2ccc(C3CCCCN3)cn2)cn1 (configuration not stated) |  | -2.241% and -0.3197% and -12.37%
COCCN1CCOCC12CCN(C(=O)c1ccncc1)CC2.O=C(O)C(F)(F)F | -4.875 | 
CC(C)(C)n1cc(C2=CCN(CCc3ccccn3)CC2)cn1 |  | 78.88% and 77.42%
CCc1nc(CNC(C)Cn2cccn2)cs1 (configuration not stated) | 4.8 | 
CC(C)(C)n1cc(C2=CCN(CCN3CCCCCC3)CC2)cn1 |  | -30.5% and -32%
O=C(O)C(F)(F)F.O=C(O)C(F)(F)F.c1cnc(N2CC3(CCN(Cc4ccncc4)C3)C2)nc1 | -6.54 | 
O=C(O)C(F)(F)F.O=C(O)C(F)(F)F.O=S(=O)(C1CC1)N1CCC2(CC1)CN(Cc1ccccn1)CCO2 | 0.5199 | 
Cl.FC(F)(F)c1nc(C2CCCNC2)no1 (configuration not stated) | 6.016 | 
O=C(O)C(F)(F)F.O=C(O)C(F)(F)F.c1cncc(N2CCOCC3(CN(Cc4cccs4)CCO3)C2)c1 (configuration not stated) | 7.302 | 
O=C(Cc1ccccn1)N1CCN2C[C@H](OCCN3CCCC3)C[C@H]2C1.O=C(O)C(F)(F)F.O=C(O)C(F)(F)F.O=C(O)C(F)(F)F | -8.505 | 
Cc1cccc(Nc2ccc(C3CCCCN3)cn2)n1 (configuration not stated) |  | 97.8% and 85.07% and 40.73%
CCS(=O)(=O)N1CCN(CC2CC2)c2ncccc2C1 | 11.27 | 
Cc1nc(O)cc(CN2CC=C(c3cnn(C(C)(C)C)c3)CC2)n1 |  | -34.41% and -32.55%
